In PubChem BioAssay (NCI) one finds growth data, which are given here for 40 molecules.

Each structure is given as a SMILES string. The panel holds about 83,000 compounds, 20% with a hit somewhere; the sample as a whole holds those more often.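 96-well plates, one dose, 48 hours. Percent growth reported; active if below 10.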 Unmarked numbers belong to inactive results. The source made the active and inactive calls.

The experiment deals with HL-60(TB) leukemia. The experiment can be described thus: NCI-60 one-dose screen, 48 h (100 = growth as untreated, 0 = no growth, -100 = all killed). The following applies: 10 µM unless noted.
In the case of `CCn1c(CSc2nc3ccccc3c(=O)n2CCc2ccccc2)n[nH]c1=S`, the growth was 90.9%.
For `CCOC(=O)/C=C1\SC(=Nc2ccc(C#N)cc2)N(CCN2C(=O)/C(=C/C(=O)OCC)SC2=Nc2ccc(C#N)cc2)C1=O`, the growth was 55.5%.
On to `C=C1C(=O)O[C@H]2[C@H]1CC/C(COC(=O)NCc1nc3ccccc3[nH]1)=C\CC[C@@]1(C)O[C@@H]21`, for which the growth was 17%.
As for `COc1cc(-c2nn(-c3cccc(NC(=O)c4ccc(Cl)c(C(F)(F)F)c4)c3)cc2-c2ccncc2)ccc1Cl`, the growth was 3.23% (active).
Consider `Nc1ccn(C2OC(CO)C(O)C2F)c(=O)n1` (stereo not given), for which the growth is 105%.
Turning to `NCC(=O)NS(=O)(=O)OC[C@H]1O[C@@H](n2cnc3c(N)ncnc32)[C@H](O)[C@@H]1O`, the growth is -9.28% (active).
On to `C=CC1CN2CCC1CC2C(O)c1ccnc2ccc(OC)cc12` (stereo not given), for which the growth was 103%.
For `CCSCC1CC(O)(c2ccccc2)CC(c2ccc(F)cc2)O1` (stereo not given), the growth is -31.9% (active).
Under `N#CC(C#N)C(C#N)C#N` stands 98.6%; under `CN(C)CC(CN(C)C)C(O)c1ccccc1` (stereo not given), 99.8%; under `COc1cc(/C=C/C(=O)N2CCN(C(=O)c3cc(OC)c(OC)c(OC)c3)CC2)ccc1OCCCOc1cc2c(cc1OC)C(=O)N1CCC[C@H]1C=N2`, -28% (active).
Take `CCN(CC)CCN1CC(O)=C(c2nc(-c3ccc(Cl)cc3)cs2)C1=N`: the growth was -33.7% (active).
As to `Cc1nc(N/N=C/c2cn(-c3ccccc3)nc2-c2cc3ccccc3oc2=O)sc1N=Nc1ccccc1`, the growth was 89%.
Regarding `CSc1nnc2c(=O)n(C)c(=O)n(C)c2n1`, the growth is 161%.
In the case of `C=C(C)[C@@H]1C/C=C(\COC(=O)[C@H](OC(C)=O)C(NC(=O)c2ccccc2)c2ccccc2)CC[C@H]2O[C@]2(C)CC/C=C(\C)CC1` (stereo not given in full), the growth is 29.9% [5 µM].
For the molecule `O=C1Nc2ccccc2/C1=C/c1c[nH]c2ccccc12`, the growth was 102%.
Take `CC1(C)CC(=O)C2=C(C1)N(c1ccc(OC(F)(F)F)cc1)C(N)=C(C#N)C2c1ccc(Br)cc1F` (stereo not given): the growth was 78.5%.
As to `CCOC(=O)c1csc(-c2ccc(COC(=O)c3ccccc3)o2)n1`, the growth was 107%.
Take `CCCCCCCCCNCCCCCCCCC`: the growth was 28.6%.
Consider `C=C1CCC2C3(C)COC(C)(C)OC3CCC2(C)C1C/C=C1/C(=O)OCC1OC(C)=O` (stereo not given), for which the growth was -43.8% (active).
For the molecule `Cc1[nH]n(-c2cccc(Cl)c2)c(=O)c1/C=C1\C=c2ccccc2=CC1=O`, the growth was 104%.
On to `CCc1cccc2c1S/C(=C/c1ccc(OC)cc1)C2=O`, for which the growth is 5.21% (active).
Under `O=C(OCc1nc2nc(Cl)nc(N3CCOCC3)c2[nH]1)n1ccnc1` stands -30.1% (active); under `CC1(C)CCC(=NNC(N)=S)CC1`, 109%.
The result for `COc1ccc(-c2nn(-c3ccccc3)cc2/C=C/C(=O)NNC(=O)Nc2ccc(C)cc2)cc1` reads 90.5%; that for `C=CCn1c(SCC(=O)Nc2ccc(C(=O)/C=C/c3ccc(Cl)cc3)cc2)nnc1-c1ccc(Cl)c(Cl)c1`, 56.8%; that for `COc1ccc(/C=N/OCC(O)CN2CCC(O)CC2)cc1OC1CCCC1` (stereo not given), 100%.
Consider `NS(=O)(=O)Oc1ccc(-c2ccc3sccc3c2)cc1`, for which the growth was 99.7%.
In the case of `COc1cc2oc(-c3cccc(C(=O)Nc4ccc(Cl)cc4)c3)cc(=O)c2c(OC)c1OC`, the growth is -11.1% (active).
As to `Nc1ccc(CCCCc2ccccc2)c(Cl)c1`, the growth was 78.7%.
Take `Nc1nc(N)c2c(ccc3c2ccn3Cc2cccc([N+](=O)[O-])c2)n1`: the growth is 8.38% (active).
As to `O=C(Nc1nc2ccc(OC(F)(F)F)cc2s1)c1ccc(F)cc1`, the growth is 14.3%.
As to `Clc1nc(-c2cccnc2)nc2sc3c(c12)CCCCCC3`, the growth was 102%.
As for `CCCc1n(Cc2ccc3ccccc3c2)cc[n+]1Cc1ccc2ccccc2c1`, the growth was -53.1% (active).
For the molecule `NC(=O)Nc1ccc(-n2cnc3cc(-c4ccc(O)cc4)ccc32)cc1`, the growth was 95.4%.
Regarding `CCCCN1CCN(c2ccc3nc(-c4ccc5nc(-c6ccc(C(F)(F)F)cc6)[nH]c5c4)[nH]c3c2)CC1`, the growth is -58.7% (active).
Under `N=C(N)c1ccc(-c2ccc(-c3ccccc3)s2)cc1` stands -34.2% (active); under `O=c1[nH]c(=S)c2c(n1CCCO)CCC2`, 95.6%.
Consider `CCOC(=O)c1c2c(n(-c3ccc(C#N)cc3)c1-c1ccccc1)C=CCC2`, for which the growth was 82.9%.
Under `Clc1ccc(-c2noc(/C=C\c3ccccc3)n2)cc1` stands 94%.
